Laboratory results reported in PubChem BioAssay (NCATS).
Records with an inconclusive call do not appear. The source made the active and inactive calls. Unless noted, calls follow the shape of the dose curve; as a rule, active = well fitted curve in the direction sought with a large enough effect; inconclusive = small, poorly fitted or top-dose-only effect, or another doubt; inactive = no such curve, though single readings can be large; an effect the other way counts as inactive or inconclusive.

How the values were obtained:
[1] = molecular target: Voltage-gated inwardly rectifying potassium channel KCNH2 (Homo sapiens) (UniProt Q12809); assay: qHTS Assay for Small Molecule Inhibitors of the Human hERG Channel Activity (AID 588834);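 also: lower thallium flux fluorescence means stronger hERG block; nearly all actives have a fitted effect of over 50% in size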; also: potency is read from the fitted curve at half-maximal effect
Outline: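 hERG block measured as reduced thallium-dye (FluxOR) fluorescence after stimulation buffer addition, read over 2 min. Cells were hERG-BacMam-transduced U2OS exposed to compound ~10 min […]; concentration-response fitted with Hill equation for AC50.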

[2] = molecular target: Glutaminase kidney isoform, mitochondrial (Homo sapiens) (UniProt O94925); assay: qHTS for Inhibitors of Glutaminase (GLS): LOPAC Validation (AID 624146); also: nearly all actives have a fitted effect of over 60% in size; also: potency is read from the fitted curve at half-maximal effect
Outline: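 Two-point fluorescence kinetic (t0, 30 min RT) for hKGA; glutamate detected via glutamate oxidase–HRP–Amplex Red. Substrate: 1 mM L-glutamine solution; buffer 45 mM KH2PO4, pH 8.2.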

[3] = qHTS of Trypanosoma Brucei Inhibitors: LOPAC Validation (AID 624147); also: 0% is about no effect
Outline: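 Screened from lowest to highest concentration, compounds were pinned into TbPYK/substrate mixtures, and ADP (130 uM final) was added. Plates sat at room temperature for 45 min prior to Kinase-Glo Plus detection by luminescence.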

[4] = molecular target: Glucagon-like peptide 1 receptor (Homo sapiens) (UniProt P43220); assay: qHTS of GLP-1 Receptor Agonists: LOPAC Validation (AID 624148);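 also: luminescence from a luciferase reporter switched on by cAMP; 0% is about no effect; higher luminescence signal means agonism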
Outline: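 Agonism scored as increased luciferase luminescence driven by cAMP in HEK293 clones carrying GLP-1R. Cells settled 12 hours, received compound for 4-6 hr at 37 deg C, 5% CO2, and were read after 12 min detection reagent at RT.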

[5] = qHTS of Nrf2 Activators: LOPAC Validation (AID 624149); also: 0% is about no effect
Outline: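 Luciferase signal from ARE activation, read with Steady-Glo after 30 min at room temperature. Compounds were pin-transferred onto AREc32_Fluc cells (1000/well, OPTI-MEM/5% FBS, seeded overnight) and left 24 hr at 37 deg C.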

[6] = molecular target: Peroxisome proliferator-activated receptor gamma (Homo sapiens) (UniProt P37231); assay: qHTS assay for small molecule antagonists of peroxisome proliferator-activated receptor gamma signaling (AID 588537; active = well fitted inhibition curve with a large enough effect in the signal ratio, with a control signal flat, not every such curve was filed as active; the % refers to the signal ratio; also: potency is read from the fitted curve at half-maximal effect)
Outline: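 Antagonist-mode β-lactamase reporter screen run as a titration series. HEK293 PPARγ-UAS-bla cells are stimulated with rosiglitazone (50 nM final) for 16 h, then CCF4 is read at 460/530 nm. Data are scaled between DMSO and rosiglitazone and fitted to the Hill equation.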

[7] = molecular target: Vitamin D3 receptor (Homo sapiens) (UniProt P11473); assay: qHTS assay for small molecule agonists of vitamin D receptor signaling (AID 588543; calls by dose curve;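 also: 0% = DMSO basal and 100% = reference agonist control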)
Outline: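 Agonist-mode beta-lactamase reporter: HEK293T VDR-UAS-bla cells in charcoal-stripped 2% FBS, compound series 16 h 37 C, CCF4 2 h RT. EC50 from Hill fit, scaled against DMSO and 50 nM calcitriol control.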

[8] = HTS Assay for Allosteric Antagonists of the Human D2 Dopamine Receptor: Hit Validation in HTRF (AID 624455);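 also: stable D1 dopamine receptor cell line scored for blocking the D1 response; % is scaled to controls: 0 for no effect and ±100 for the full control effect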
Outline: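 Inhibition of the D1-mediated response was measured by HTRF. Cells used were a line stably expressing the D1 dopamine receptor.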

[9] = molecular target: Peroxisome proliferator-activated receptor gamma (Homo sapiens) (UniProt P37231); assay: qHTS assay for small molecule agonists of peroxisome proliferator-activated receptor gamma signaling (AID 588536; active = well fitted curve in the direction sought with a large enough effect in the signal ratio, with a control signal flat, not every such curve was filed as active; the % refers to the signal ratio; also: potency is read from the fitted curve at half-maximal effect)
Outline: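 This is an agonist-mode beta-lactamase reporter assay in HEK293 PPAR-gamma-UAS-bla cells with 1% charcoal/dextran FBS. Compound titrations ran 16 h at 37 C before CCF4 detection. EC50 and efficacy are Hill fits scaled to 2 uM rosiglitazone (100%) and DMSO basal.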

[10] = molecular target: Thyroid hormone receptor beta (Homo sapiens) (UniProt P10828); assay: qHTS assay for small molecule agonists of thyroid hormone receptor beta signaling (AID 588545; calls by dose curve;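 also: 0% = DMSO only and 100% = 10 nM T3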)
Outline: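 Stimulation of a TR-driven beta-lactamase reporter was quantified in GripTite HEK 293 cells. Compound series ran for 18 hrs; curves were normalized to T3 and DMSO controls and fitted to yield EC50.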

[11] = qHTS assay for small molecule antagonists of retinoid X receptor alpha signaling (AID 588546; active = well fitted inhibition curve with a large enough effect in the signal ratio, with a control signal flat, not every such curve was filed as active; the % refers to the signal ratio;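 also: cells stimulated with 9-cis-retinoic acid as agonist; % is scaled to controls: 0 for no effect and ±100 for the full control effect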); settings: HEK293T RXRa-UAS-bla, beta-lactamase ratio, antagonist mode; measured here: W530 green channel, cytotoxicity proxy
Outline: (§1)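 Beta-lactamase reporter inhibition, read as CCF4 fluorescence ratio (ex 405, em 460/530 nm) after 2 h at RT. HEK293T UAS-bla cells, 2500/well, were stimulated with 9-cis-RA at 500 or 100 nM final alongside test compound for 18 h at 37 C.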

[12] = molecular target: Retinoic acid receptor RXR-alpha (Homo sapiens) (UniProt P19793); assay: as above; settings: HEK293T RXRa-UAS-bla, beta-lactamase ratio, antagonist mode
Outline: as §1

[13] = molecular target: Thyroid hormone receptor beta (Homo sapiens) (UniProt P10828); assay: qHTS assay for small molecule antagonists of thyroid hormone receptor beta signaling (AID 588547; active = well fitted inhibition curve with a large enough effect in the signal ratio, with a control signal flat, not every such curve was filed as active; the % refers to the signal ratio;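 also: cells stimulated with 0.4 nM T3 agonist during compound exposure; series mostly up to about 77 µM; % is scaled to controls: 0 for no effect and ±100 for the full control effect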); settings: TR-UAS-bla HEK293, beta-lactamase ratio, antagonist mode, 18 h
Outline: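 Inhibition of T3-driven (0.4nM final) beta-lactamase reporter activity was measured over 0.59 nM to 92 uM compound after 18 h at 37 C. The cells were GripTite HEK293 TR-UAS-bla in charcoal/dextran-stripped serum, with CCF4 ratio read-out and IC50 from Hill fits.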

[14] = molecular target: Vitamin D3 receptor (Homo sapiens) (UniProt P11473); assay: qHTS assay for small molecule antagonists of vitamin D receptor signaling (AID 588541; calls by dose curve;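 also: receptor activated by calcitriol during compound treatment; series mostly up to about 77 µM; % is scaled to controls: 0 for no effect and ±100 for the full control effect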)
Outline: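 Antagonist-mode beta-lactamase reporter assay: HEK293T VDR-UAS-bla cells were exposed to titrated compound alongside 1-alpha,25-dihydroxyvitamin D3 at 3 nM final for 16 h. Values were normalized to the 50 nM agonist control and DMSO basal, with IC50 and efficacy from Hill equation fits.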

[15] = qHTS assay for small molecule agonists of retinoid X receptor alpha signaling (AID 588544; calls by dose curve; also: potency is read from the fitted curve at half-maximal effect); settings: HEK293T RXRa-UAS-bla, beta-lactamase reporter, 18 h; 530 nm emission
[16] = molecular target: Retinoic acid receptor RXR-alpha (Homo sapiens) (UniProt P19793); assay: as above

Chain of Peroxisome proliferator-activated receptor gamma (Homo sapiens) (P37231 whole entry, looked up): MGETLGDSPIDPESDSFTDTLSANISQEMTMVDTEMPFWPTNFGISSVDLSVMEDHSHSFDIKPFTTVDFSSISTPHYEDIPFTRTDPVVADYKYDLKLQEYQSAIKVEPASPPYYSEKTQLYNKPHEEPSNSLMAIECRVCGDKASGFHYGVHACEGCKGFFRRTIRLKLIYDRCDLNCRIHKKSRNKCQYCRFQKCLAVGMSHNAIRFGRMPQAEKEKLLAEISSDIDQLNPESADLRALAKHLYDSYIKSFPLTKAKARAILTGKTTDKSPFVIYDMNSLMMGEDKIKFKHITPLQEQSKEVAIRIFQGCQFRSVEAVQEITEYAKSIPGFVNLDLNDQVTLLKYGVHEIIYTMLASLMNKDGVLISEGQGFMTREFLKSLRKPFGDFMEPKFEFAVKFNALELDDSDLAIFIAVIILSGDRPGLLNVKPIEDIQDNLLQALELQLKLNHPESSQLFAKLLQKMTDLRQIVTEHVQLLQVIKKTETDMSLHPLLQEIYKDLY
Chain of Voltage-gated inwardly rectifying potassium channel KCNH2 (Homo sapiens) (Q12809 whole entry, looked up): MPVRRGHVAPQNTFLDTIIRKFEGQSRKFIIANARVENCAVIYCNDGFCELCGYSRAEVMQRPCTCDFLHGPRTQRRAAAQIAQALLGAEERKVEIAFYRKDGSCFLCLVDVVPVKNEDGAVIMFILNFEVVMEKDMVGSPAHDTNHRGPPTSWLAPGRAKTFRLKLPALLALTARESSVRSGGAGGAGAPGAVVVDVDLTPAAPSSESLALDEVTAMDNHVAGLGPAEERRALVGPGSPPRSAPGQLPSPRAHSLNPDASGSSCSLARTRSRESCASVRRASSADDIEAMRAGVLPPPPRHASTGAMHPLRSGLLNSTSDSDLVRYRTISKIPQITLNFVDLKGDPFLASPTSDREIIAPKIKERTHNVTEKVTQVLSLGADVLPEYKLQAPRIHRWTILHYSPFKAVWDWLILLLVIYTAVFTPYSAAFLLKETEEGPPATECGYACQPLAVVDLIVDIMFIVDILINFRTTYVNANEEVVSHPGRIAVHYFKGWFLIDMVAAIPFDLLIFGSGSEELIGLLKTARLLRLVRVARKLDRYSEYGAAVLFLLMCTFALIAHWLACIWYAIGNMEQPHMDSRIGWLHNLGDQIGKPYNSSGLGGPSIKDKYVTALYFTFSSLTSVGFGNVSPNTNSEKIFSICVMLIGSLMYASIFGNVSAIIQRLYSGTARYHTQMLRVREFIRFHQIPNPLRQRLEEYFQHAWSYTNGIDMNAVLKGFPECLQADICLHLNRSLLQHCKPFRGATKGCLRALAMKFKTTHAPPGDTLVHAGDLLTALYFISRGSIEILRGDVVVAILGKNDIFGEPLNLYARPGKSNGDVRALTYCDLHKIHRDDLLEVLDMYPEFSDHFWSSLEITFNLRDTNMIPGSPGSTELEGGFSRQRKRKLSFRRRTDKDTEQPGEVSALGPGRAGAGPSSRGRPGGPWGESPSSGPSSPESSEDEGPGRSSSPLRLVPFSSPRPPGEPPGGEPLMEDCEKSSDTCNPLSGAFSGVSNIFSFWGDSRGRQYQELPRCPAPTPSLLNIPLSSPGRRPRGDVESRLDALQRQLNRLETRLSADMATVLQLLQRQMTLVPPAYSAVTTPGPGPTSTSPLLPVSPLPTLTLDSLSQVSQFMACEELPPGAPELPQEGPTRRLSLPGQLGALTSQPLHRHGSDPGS
Chain of Retinoic acid receptor RXR-alpha (Homo sapiens) (P19793 whole entry, looked up): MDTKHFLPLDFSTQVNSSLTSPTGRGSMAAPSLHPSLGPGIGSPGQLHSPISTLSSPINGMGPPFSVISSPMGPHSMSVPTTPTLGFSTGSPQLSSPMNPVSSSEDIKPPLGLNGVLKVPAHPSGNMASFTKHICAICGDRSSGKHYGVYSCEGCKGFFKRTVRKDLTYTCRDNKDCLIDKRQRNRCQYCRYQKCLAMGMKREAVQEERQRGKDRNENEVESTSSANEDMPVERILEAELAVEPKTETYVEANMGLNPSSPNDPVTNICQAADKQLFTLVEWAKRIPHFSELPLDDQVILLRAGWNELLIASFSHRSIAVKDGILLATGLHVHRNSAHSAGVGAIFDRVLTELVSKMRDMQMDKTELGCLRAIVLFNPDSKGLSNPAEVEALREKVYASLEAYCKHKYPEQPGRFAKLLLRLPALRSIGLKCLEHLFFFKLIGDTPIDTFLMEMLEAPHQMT
Chain of Glutaminase kidney isoform, mitochondrial (Homo sapiens) (O94925 whole entry, looked up, canonical isoform): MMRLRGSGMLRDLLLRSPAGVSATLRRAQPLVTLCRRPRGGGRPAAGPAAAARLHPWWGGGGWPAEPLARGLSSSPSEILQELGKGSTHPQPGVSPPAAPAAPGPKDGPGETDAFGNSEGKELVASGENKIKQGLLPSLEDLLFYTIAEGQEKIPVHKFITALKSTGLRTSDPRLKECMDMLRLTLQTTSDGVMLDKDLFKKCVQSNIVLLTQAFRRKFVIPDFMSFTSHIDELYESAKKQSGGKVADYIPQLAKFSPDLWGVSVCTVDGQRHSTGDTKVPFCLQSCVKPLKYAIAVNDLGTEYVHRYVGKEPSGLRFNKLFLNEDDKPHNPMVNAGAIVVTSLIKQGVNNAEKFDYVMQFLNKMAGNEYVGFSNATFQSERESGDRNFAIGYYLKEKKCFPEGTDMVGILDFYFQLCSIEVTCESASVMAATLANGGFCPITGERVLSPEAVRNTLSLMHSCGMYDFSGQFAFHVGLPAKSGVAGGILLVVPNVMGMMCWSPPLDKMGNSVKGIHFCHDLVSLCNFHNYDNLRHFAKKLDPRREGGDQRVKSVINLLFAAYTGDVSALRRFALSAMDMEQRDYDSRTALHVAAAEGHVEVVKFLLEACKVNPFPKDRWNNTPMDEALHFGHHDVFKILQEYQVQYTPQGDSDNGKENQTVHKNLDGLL
Chain of Glucagon-like peptide 1 receptor (Homo sapiens) (P43220 whole entry, looked up): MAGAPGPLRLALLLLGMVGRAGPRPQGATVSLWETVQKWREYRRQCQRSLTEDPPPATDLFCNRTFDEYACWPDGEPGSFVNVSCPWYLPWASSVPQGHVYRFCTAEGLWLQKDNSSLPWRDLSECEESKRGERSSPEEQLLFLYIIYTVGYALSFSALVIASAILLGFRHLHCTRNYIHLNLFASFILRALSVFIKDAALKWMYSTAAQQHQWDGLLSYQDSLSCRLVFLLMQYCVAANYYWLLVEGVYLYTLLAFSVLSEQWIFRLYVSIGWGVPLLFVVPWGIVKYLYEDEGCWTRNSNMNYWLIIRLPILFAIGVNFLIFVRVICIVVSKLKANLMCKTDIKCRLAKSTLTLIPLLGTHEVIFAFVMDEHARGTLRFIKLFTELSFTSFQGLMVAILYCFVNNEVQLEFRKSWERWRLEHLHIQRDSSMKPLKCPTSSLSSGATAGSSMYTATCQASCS
Chain of Thyroid hormone receptor beta (Homo sapiens) (P10828 whole entry, looked up): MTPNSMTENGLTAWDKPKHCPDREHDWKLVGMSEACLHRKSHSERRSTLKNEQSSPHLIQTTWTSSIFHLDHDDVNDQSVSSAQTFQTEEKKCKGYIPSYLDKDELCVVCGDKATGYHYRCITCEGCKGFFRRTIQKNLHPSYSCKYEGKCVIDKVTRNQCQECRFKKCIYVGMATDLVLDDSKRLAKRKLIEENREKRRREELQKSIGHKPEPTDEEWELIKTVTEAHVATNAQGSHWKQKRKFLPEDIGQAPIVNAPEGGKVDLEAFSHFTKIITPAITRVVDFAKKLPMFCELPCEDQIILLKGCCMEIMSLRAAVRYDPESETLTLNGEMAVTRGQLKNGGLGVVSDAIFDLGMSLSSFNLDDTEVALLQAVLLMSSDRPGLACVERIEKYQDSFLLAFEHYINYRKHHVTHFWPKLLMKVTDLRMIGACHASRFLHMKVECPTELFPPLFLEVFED
Chain of Vitamin D3 receptor (Homo sapiens) (P11473 whole entry, looked up): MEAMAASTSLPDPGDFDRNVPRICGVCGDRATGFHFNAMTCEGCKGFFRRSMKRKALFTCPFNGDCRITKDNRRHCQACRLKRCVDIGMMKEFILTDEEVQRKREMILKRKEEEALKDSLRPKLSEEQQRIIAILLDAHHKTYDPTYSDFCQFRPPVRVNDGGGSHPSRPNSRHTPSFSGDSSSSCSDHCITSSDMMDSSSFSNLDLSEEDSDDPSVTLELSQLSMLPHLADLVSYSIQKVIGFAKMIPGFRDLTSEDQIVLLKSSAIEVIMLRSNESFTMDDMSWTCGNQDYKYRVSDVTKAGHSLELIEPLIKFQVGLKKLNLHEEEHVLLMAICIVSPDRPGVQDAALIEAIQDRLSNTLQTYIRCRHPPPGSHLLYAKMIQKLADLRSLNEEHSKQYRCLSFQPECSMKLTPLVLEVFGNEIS

O=C(O)c1cccnc1C(=O)O
inactive: Potency [1] | Potency [2] | Potency [3] | Potency [4]

CC(N)(C(=O)O)c1ccc(C(=O)O)cc1 (configuration not stated)
inactive: Potency [1] | Potency [2] | Potency [3] | Potency [4]

O=c1[nH]c2ccccc2c2ccccc12
inactive: Potency [1] | Potency [2] | Potency [3] | Potency [4] | Potency [5]

CCCc1c(-c2ccc(O)cc2)nn(-c2ccc(O)cc2)c1-c1ccc(O)cc1
active: Potency [6] 22.4 µM
inactive: outcome [7] | Potency [1] | Potency [2] | Potency [3] | Potency [4] | Potency [5] | Potency [8]

CNC(=O)c1cc2c(cn1)[nH]c1ccccc12
inactive: Potency [1] | Potency [2] | Potency [3] | Potency [4] | Potency [5]

CCCCCCC/C=C\CCCCCCCCC(=O)O
inactive: Potency [1] | Potency [2] | Potency [3] | Potency [4] | Potency [5]

Nc1ccc(CCNc2ncnc3c2ncn3C2OC(CO)C(O)C2O)cc1 (configuration not stated)
inactive: Potency [1] | Potency [2] | Potency [3] | Potency [4] | Potency [5]

CCCCCCCCCCCCCCSCC(=O)O
active: Potency [9] 28.2 µM
10.4%: max response [11]
inactive: outcome [10] | max response [12] 5.79% | activity change % (negative = inhibition) [13] -24.7% | Potency [1] | Potency [3] | Potency [4] | Potency [5] | Potency [8]

CC#CCOC(=O)c1c(C)nc2sc3c(c2c1N)CCC(O)C3 (configuration not stated)
inactive: Potency [1] | Potency [2] | Potency [3] | Potency [4] | Potency [5]

CC(=O)NCCc1c[nH]c2ccc(O)cc12
active: Potency [2] 1 µM
inactive: Potency [1] | Potency [3] | Potency [4] | Potency [5]

N=C(N)c1ccc(N)cc1
inactive: Potency [1] | Potency [2] | Potency [3] | Potency [4] | Potency [5]

N[C@H]1CONC1=O
inactive: Potency [1] | Potency [2] | Potency [3] | Potency [4] | Potency [5]

N[C@@H](Cc1ccc(O)c(I)c1)C(=O)O
inactive: Potency [1] | Potency [2] | Potency [3] | Potency [4] | Potency [5]

NC(N)=[N+]1CCc2ccccc2C1
inactive: Potency [1] | Potency [2] | Potency [3] | Potency [4] | Potency [5]

CCOC(=O)C12CC1/C(=N/O)c1ccccc1O2 (configuration not stated)
inactive: Potency [1] | Potency [2] | Potency [3] | Potency [4] | Potency [5]

CC1CNCCN1S(=O)(=O)c1cccc2cnccc12 (configuration not stated)
inactive: Potency [1] | Potency [2] | Potency [3] | Potency [4] | Potency [5]

NOCC(=O)O
inactive: Potency [1] | Potency [2] | Potency [3] | Potency [4] | Potency [5]

Cc1ccc([N+](=O)[O-])cc1S(=O)(=O)N(C)C
inactive: Potency [1] | Potency [2] | Potency [3] | Potency [4] | Potency [5]

CC(=O)NNC(=O)N1Cc2ccccc2Oc2ccc(Cl)cc21
inactive: Potency [1] | Potency [2] | Potency [3] | Potency [4] | Potency [5]

OCC1NCC(O)C(O)C1O (configuration not stated)
inactive: Potency [1] | Potency [2] | Potency [3] | Potency [4] | Potency [5]

Fc1ccc(CN(C2=NCCN2)c2c(Cl)cccc2Cl)cc1
active: Potency [1] 10 µM
inactive: Potency [2] | Potency [3] | Potency [4] | Potency [5]

COc1ccc(-c2ccc(N)[n+](CCCC(=O)O)n2)cc1
inactive: Potency [1] | Potency [2] | Potency [3] | Potency [4] | Potency [5]

N[C@@H](CS(=O)O)C(=O)O
inactive: Potency [1] | Potency [2] | Potency [3] | Potency [4] | Potency [5]

Cn1ccnc1
inactive: Potency [1] | Potency [2] | Potency [3] | Potency [4] | Potency [5]

C/C(=C\c1ccc(C(=O)O)cc1)c1ccc2c(c1)C(C)(C)CCC2(C)C
0.91%: max response [15]
active: Potency [16] 708 nM
inactive: outcome [14] | outcome [7] | max response [12] 9.51% | Potency [1] | Potency [2] | Potency [3] | Potency [4] | Potency [5]
-6.55%: max response [11]

Cc1cc2c(cc1Cl)N(C(=O)Nc1ccnc3ccccc13)CC2
active: Potency [2] 7.08 µM
inactive: Potency [1] | Potency [3] | Potency [4] | Potency [5]

CCSC(=N)N
inactive: Potency [1] | Potency [2] | Potency [3] | Potency [4]

CN1CCC2(CCN3CCc4c(oc5ccccc45)C3C2)N(C)C1=O (configuration not stated)
inactive: Potency [1] | Potency [2] | Potency [3] | Potency [4] | Potency [5]

CCCCCCCCCC(=O)NC(CN1CCOCC1)[C@H](O)c1ccccc1 (some centres not stated)
active: Potency [1] 12.6 µM
inactive: Potency [2] | Potency [3] | Potency [4] | Potency [5]

NC(=O)c1ccccc1
inactive: Potency [9] | Potency [6] | outcome [14] | outcome [7] | Potency [16] | outcome [10] | max response [12] 5.33% | activity change % (negative = inhibition) [13] -4.09% | Potency [1] | Potency [2] | Potency [3] | Potency [4] | Potency [5] | Potency [8]
-3.13%: max response [11]
-1.09%: max response [15]
